The list is not random: actives were taken first. Their share in the collection is about 22%.
CYP2C19 act: cytochrome P450 2C19 (human) activation. P33261. recombinant CYP2C19, luciferin-H EGE luminescence; active compounds read high; 0 = fully inhibited enzyme, 1 = untreated enzyme. activation factor at 5 µM. 96,000 tested, under 10 active;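 active = activation factor of at least 2 at 5 µM in the primary screen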
Target sequence (P33261 whole entry, looked up): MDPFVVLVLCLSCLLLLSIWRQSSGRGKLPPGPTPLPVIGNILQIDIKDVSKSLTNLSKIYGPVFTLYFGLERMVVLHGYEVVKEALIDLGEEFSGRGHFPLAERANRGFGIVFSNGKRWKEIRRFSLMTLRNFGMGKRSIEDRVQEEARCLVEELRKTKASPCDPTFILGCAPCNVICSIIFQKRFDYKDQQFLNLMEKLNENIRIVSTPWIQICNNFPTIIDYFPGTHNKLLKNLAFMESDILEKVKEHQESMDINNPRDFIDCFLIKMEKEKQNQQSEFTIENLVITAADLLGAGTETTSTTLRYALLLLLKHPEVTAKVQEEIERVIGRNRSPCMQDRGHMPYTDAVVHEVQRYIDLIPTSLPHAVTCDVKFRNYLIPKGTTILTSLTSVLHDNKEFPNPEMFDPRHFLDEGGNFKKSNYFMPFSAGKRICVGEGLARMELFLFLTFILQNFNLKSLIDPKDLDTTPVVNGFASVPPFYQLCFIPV
Measles CPE: protection of cells from measles virus | Measles virus-infected cells, CPE protection, absorbance | protection (pct of control), % at 4 µM | 140,000 compounds, 1.5% hits | AID 841; in the data active = protection mostly above about 24%, no sharp cut-off; inactive = mostly below about 26%
CYP2C19 inhib: human CYP2C19 inhibition; CYP2C19 Supersomes, luciferin-H EGE luminescence, 30 min; 96,000 compounds, 21% hits; inhibition, % at 5 µM; AID 778;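 active = CYP2C19 inhibition above a set limit at 5 µM in the primary screen, cut at about 50% in these data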
CYP2C9 inh: human CYP2C9 inhibition; P11712; 96,000 compounds, 20% hits; CYP2C9 Supersomes, luciferin-H conversion, luminescence; inhibition, % at 5 µM;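 active = blocking of liver enzyme CYP2C9 beyond about 50% at 5 µM, limit read from the data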
CYP2C9 activ: increases human cytochrome P450 2C9 activity; P11712; recombinant CYP2C9, luciferin-H conversion, luminescence; active compounds read high; factor 1 = untreated enzyme, 0 = blocked; activation factor at 5 µM; 96,000 compounds, 1.4% hits;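 active = activation factor of 2 or more for CYP2C9 at a 5 µM dose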
Of the large screens only hits and unclear results are named; the others gave an inactive call.

CCC(C)NC(=O)Cc1cn(C)c2ccccc12 (configuration not stated)	CYP2C19 inhib 60
CCNc1c2c3c(cccc3n(C)c1=O)C(=O)c1ccccc1-2	CYP2C9 inh 53.2
CCc1cccc(NC(=O)Cc2cn(C)c3ccccc23)c1	CYP2C9 activ 2.8
CCCNc1nc2c(c(=O)n(C)c(=O)n2C)n1Cc1ccc(F)cc1	none
Clc1ccc(SCCCCn2cncn2)cc1	CYP2C19 inhib 98, CYP2C9 inh 76
COc1cc(NC(=O)CN(C)S(=O)(=O)c2ccc3c(c2)CCC(=O)N3)cc(OC)c1	CYP2C9 inh 62
CCc1ccc(NC(=O)Cc2ccc(-n3cccc3)cc2)cc1	none (no result: CYP2C19 act, CYP2C19 inhib, CYP2C9 inh, CYP2C9 activ)
CCOCCCNC(=O)C(NC(=O)c1cnccn1)c1ccc(C)cc1 (configuration not stated)	CYP2C19 inhib 59
CCc1ccc(NC(=O)CSc2nnc(Cc3cccn3C)n2-c2ccc(OC)cc2)cc1	CYP2C19 inhib 52, CYP2C9 inh 85
c1ccc2sc(-c3ccc4c(c3)OCO4)nc2c1	none
Cc1nn(Cc2c(Cl)cccc2Cl)c(C)c1NC(=O)c1cnn2c(C(F)F)cc(-c3ccccc3)nc12	CYP2C9 inh 63
CCOc1ccc(N=C(NC#N)SC)cc1	CYP2C19 inhib 70.0
NC(=O)CCc1c[nH]c2ccccc12	none
Fc1nc(N2CCCC2)c(F)c(Oc2ccccc2Oc2c(F)c(F)nc(N3CCCC3)c2F)c1F	none
COc1cc(/C=C(/C#N)c2nc3ccccc3[nH]2)ccc1OC(=O)c1ccco1	CYP2C9 inh 61
Cc1ccc(NC(=S)/N=C(\N)Nc2nc(C)c3ccccc3n2)cc1C	none (no result: CYP2C19 act, CYP2C19 inhib, CYP2C9 inh, CYP2C9 activ)
C/C(=N/NC(=O)c1ccccn1)c1ccco1	CYP2C19 inhib 56.8
Cc1ccccc1N(CC(=O)NCCc1ccccc1)C(=O)c1ccc(N2CCCC2)nc1	CYP2C19 inhib 56.9, CYP2C9 inh 95.0
Cc1cc(-c2nnc(SCC(=O)c3ccc4c(c3)OCCO4)o2)no1	none (no result: CYP2C19 act, CYP2C19 inhib, CYP2C9 inh, CYP2C9 activ)
COC(=O)C1=C(C)NC(=O)NC1c1ccccc1 (configuration not stated)	none (no result: CYP2C19 act, CYP2C19 inhib, CYP2C9 inh, CYP2C9 activ)
CCOc1cc(/C=C(\C#N)c2[nH]nc(N)c2C#N)ccc1O	CYP2C19 inhib 60
COc1ccc(C)cc1N(CC(=O)NC1CCCC1)C(=O)CCC(=O)Nc1cc(C)on1	none
CCOc1ccccc1C1CC(=O)Nc2cc3c(cc21)OCO3 (configuration not stated)	CYP2C19 inhib 98, CYP2C9 inh 66
O=C(N/N=C/c1cc(Br)ccc1O)Nc1ccccc1	none (no result: CYP2C19 act, CYP2C19 inhib, CYP2C9 inh, CYP2C9 activ)
COC(=O)/C(=C\Nc1ccccc1N)c1ncc(C(F)(F)F)cc1Cl	none
COc1ccsc1C(=O)N1CCN(Cc2ccc3c(c2)OCO3)CC1	CYP2C19 inhib 85
COc1ccc(OC)c(NC(=O)CCC(=O)Nc2nnc(C(F)(F)F)s2)c1	CYP2C9 inh 74
C/C(=N\NC(=O)C1CC1(C)c1ccccc1)c1ccco1 (configuration not stated)	Measles CPE 70.8 (no result: CYP2C19 act, CYP2C19 inhib, CYP2C9 inh, CYP2C9 activ)
Cc1ccc(-n2c(-c3cccc(C)c3)n[nH]c2=S)cc1	none
COc1cc2ccccc2cc1C(=O)O	CYP2C9 inh 82
CCCC(C)NC(=O)c1ccc2[nH]c3c(c2c1)CC(C)CC3 (configuration not stated)	CYP2C9 inh 51
Cc1ccc(C(=O)CSc2nnc(-c3ccc4[nH]c(C)c(C)c4c3)o2)cc1C	CYP2C9 inh 71
CCN(CC(=O)NCc1cccs1)c1ccc(S(=O)(=O)N2CCOCC2)cn1	CYP2C9 inh 57.3
CC(=O)NCCCNc1ccc([N+](=O)[O-])cc1	none (no result: CYP2C19 act, CYP2C19 inhib, CYP2C9 inh, CYP2C9 activ)
CC(=O)Nc1cc2c(=O)n(Cc3ccccc3)c(C)nc2cc1N1CCOCC1	none
CC(C)N(C(=O)CSc1nn2c(=O)c(C(C)(C)C)nnc2s1)c1ccccc1	CYP2C19 inhib 88, CYP2C9 inh 89
Cc1cccc(NC(c2ccc(C)s2)c2ccc3ccc(C)nc3c2O)n1 (configuration not stated)	none (no result: CYP2C19 act, CYP2C19 inhib, CYP2C9 inh, CYP2C9 activ)
CCCc1cc(=O)[nH]c(Nc2ccc(OC)c(Cl)c2)n1	CYP2C9 inh 72.4
COc1ccc(NC(=O)CSc2nnc(C3CCCCC3)n2-c2ccccc2)cc1	none
COc1ccc2c(c1)S/C(=C\C(=O)c1ccncc1)N2C	CYP2C19 inhib 73, CYP2C9 inh 62
Cc1ccc(-c2cc(C(F)F)n3ncc(C(=O)Nc4c(C)nn(Cc5c(Cl)cccc5Cl)c4C)c3n2)cc1	CYP2C9 inh 91
CC1(C)C(=O)Nc2ccccc2N1C(=O)COc1ccc(S(=O)(=O)N2CCOCC2)cc1Cl	CYP2C9 inh 66
COc1cc(C(=O)N2CCN(C(=O)c3ccccc3)CC2)cc(OC)c1OC	none
Cc1cc(SCC(=O)N/N=C/c2ccc(O)c(O)c2O)c(C)cc1Br	none
O=C(O)c1cccc(-c2nnn(Cc3ccccc3Cl)n2)c1	none (no result: CYP2C19 act, CYP2C19 inhib, CYP2C9 inh, CYP2C9 activ)
O=C(Cc1cccs1)N1CCC(c2nc3c(nnn3Cc3ccccc3Cl)c(=O)[nH]2)CC1	CYP2C19 inhib 79, CYP2C9 inh 100
CCCCCC(=O)NCC(C)NC(=O)CCCCC (configuration not stated)	none (no result: CYP2C19 act, CYP2C19 inhib, CYP2C9 inh, CYP2C9 activ)
CCOC(=O)/C(C#N)=C1/SC(CCO)C(=O)N1c1ccccc1 (configuration not stated)	none (no result: CYP2C19 act, CYP2C19 inhib, CYP2C9 inh, CYP2C9 activ)
Cc1cc(C)n(-c2ccc(C(=O)OCC(=O)Nc3ccc(S(=O)(=O)N4CCCCC4)cc3)cc2)n1	CYP2C19 inhib 68, CYP2C9 inh 82
COCc1nnc(NS(=O)(=O)c2ccc(C)cc2)s1	CYP2C9 inh 52
CCOC(=O)c1cccc(S(=O)(=O)N(CCO)Cc2cc3cc(OC)ccc3[nH]c2=O)c1	CYP2C19 inhib 56
CN1/C(=C\C(=O)COC(=O)CNC(=O)c2ccccc2F)C(C)(C)c2ccccc21	none (no result: CYP2C19 act, CYP2C19 inhib, CYP2C9 inh, CYP2C9 activ)
O=C(CN1C(=O)c2ccccc2C1=O)Nc1sc2c(c1C(=O)NCC1CCCO1)CCC2 (configuration not stated)	none
CCN(CC)C(=O)C1CCCN(Cc2ccc(F)c(F)c2)C1 (configuration not stated)	CYP2C19 inhib 55
O=C(COC(=O)CCNS(=O)(=O)c1ccc(Cl)cc1)NCc1ccco1	none
Cc1onc(-c2ccccc2Cl)c1C(=O)Nc1nc2ccc(S(C)(=O)=O)cc2s1	none (no result: CYP2C19 act, CYP2C19 inhib, CYP2C9 inh, CYP2C9 activ)
Cc1[nH]nc2c1C(c1cccc(OC(=O)N3CCOCC3)c1)C(C#N)=C(N)O2 (configuration not stated)	none
COc1cccc(C(=O)OCc2ccccc2C#N)c1O	CYP2C19 inhib 92, CYP2C9 inh 76
CCCCN(Cc1cc2cc(OC)ccc2[nH]c1=O)C(=O)c1ccco1	CYP2C19 inhib 74, CYP2C9 inh 70
CC(C)OC(=O)Cn1nnc(-c2ccccc2)n1	none
O=C1CC(c2ccccc2)c2ccc(O)cc2O1 (configuration not stated)	CYP2C9 inh 54
COC(=O)c1ccccc1NC(=O)C1CCN(C(=O)c2cc(OC)c(OC)c(OC)c2)CC1	CYP2C9 inh 91
NC(=O)c1nsc(C(=O)N(CC(=O)NCc2ccco2)c2ccccc2F)c1N	none (no result: CYP2C19 act, CYP2C19 inhib, CYP2C9 inh, CYP2C9 activ)
O=C(Cn1nc(-c2ccccc2)c2ccccc2c1=O)Nc1cccnc1	CYP2C9 inh 72

Bioassay records as filed in PubChem.
